High-throughput results as filed in PubChem.
Most compounds without a hit are left out; they make up all but 18% or so of the library.
TDP1 inh – TDP1 (human) enzyme inhibition. Potency, µM (highest dose often 130 µM), without a hit: at the highest dose activity change, negative = inhibition, usual class: inhibitors. Q9NUW8. AID 485290. actives 0.28% (n = 350,000). recombinant TDP1, AlphaScreen DNA substrate cleavage; note: potency is the fitted concentration of half-maximal effect; % is set by controls: 0 for no effect and ±100 for the full control effect; nearly all actives have a fitted effect of over 40% in size
Target sequence (Q9NUW8 whole entry, looked up): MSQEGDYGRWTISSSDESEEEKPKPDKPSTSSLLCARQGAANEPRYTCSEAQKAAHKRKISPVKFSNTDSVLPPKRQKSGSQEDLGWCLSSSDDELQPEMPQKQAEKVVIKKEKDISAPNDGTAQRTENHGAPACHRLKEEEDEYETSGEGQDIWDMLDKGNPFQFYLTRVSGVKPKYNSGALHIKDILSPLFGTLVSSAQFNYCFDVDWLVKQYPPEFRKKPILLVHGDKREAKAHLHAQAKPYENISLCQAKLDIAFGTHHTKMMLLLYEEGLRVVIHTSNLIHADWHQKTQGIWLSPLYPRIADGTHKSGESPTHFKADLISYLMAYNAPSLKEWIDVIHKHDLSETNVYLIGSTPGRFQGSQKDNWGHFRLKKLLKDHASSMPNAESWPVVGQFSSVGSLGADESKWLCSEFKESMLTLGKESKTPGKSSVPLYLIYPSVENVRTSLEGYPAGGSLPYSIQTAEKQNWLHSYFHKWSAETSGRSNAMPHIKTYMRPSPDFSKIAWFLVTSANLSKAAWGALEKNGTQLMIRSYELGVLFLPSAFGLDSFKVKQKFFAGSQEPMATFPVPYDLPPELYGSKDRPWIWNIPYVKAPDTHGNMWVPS
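Tdp1 1 nM final; 15 min RT w/ cpd; substrate 15 nM, 5 min; beads 10 ug/ml, 10 min; AlphaScreen read. Neg ctrl: no enzyme.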
HepG2 tox – kills HepG2 cells in TGF-b inhibitor counter-screen; Potency, µM (highest dose often 46.1 µM), without a hit: top-dose activity change, negative = cytotoxicity, hits mostly cytotoxic; HepG2 CAGA-GFP viability, ATP luminescence, 18 h; actives 0.76% (n = 410,000); AID 588856; note: potency is the fitted concentration of half-maximal effect
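HepG2 CAGA-GFP cells (1000/well, DMEM with 1% FBS) received compound, then TGF-beta at 500 pg/mL final, and were incubated 18 hours at 37 degrees C. Viability was read by CellTiter-Glo luminescence. Media-only wells were set as complete cell-killing and DMSO as no toxicity.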
TDP1 cell noCPT – qHTS for Inhibitors of human tyrosyl-DNA phosphodiesterase 1 (TDP1): qHTS in cells in absence of CPT | AID 686978, 2013 | actives 15% (n = 420,000) | DT40 Tdp1-/- hTDP1 cells, no CPT, ATP luminescence, 48 h | Potency, µM (top dose mostly 46.2 µM), for inactives: at the highest dose activity change, negative = growth inhibition, actives largely listed as inhibitors; note: potency is the fitted concentration of half-maximal effect; % is set by controls: 0 for no effect and ±100 for the full control effect; nearly all actives have a fitted effect of over 55% in size
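No-CPT arm: Tdp1-/-;hTDP1 DT40 cells (400/well) plus compounds, incubated ≥48 hr at 37 °C. Readout CellTiter-Glo luminescence.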
IL1B secr inh – blocks inflammasome-driven IL-1 beta release; THP-1 LPS/ATP IL-1B secretion, AlphaLISA, 16 h; hits give low values; activity change, % at 57.5 µM; actives 4.7% (n = 360,000); in the data active = activity change below about -50%; inconclusive = mostly about -30% to -49%; note: % is set by controls: 0 for no effect and ±100 for the full control effect
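Secreted IL-1B measured by AlphaLISA bead assay after 16 h compound exposure of THP-1 cells; compounds (final up to 57.5 uM) added 1 h before LPS (250 ng/mL) and ATP (1.25 mM) stimulation; lower signal means less secretion.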
TGFb inhibitor – TGF-b pathway inhibition; actives 1.2% (n = 410,000); AID 588855; HepG2 CAGA-GFP TGF-b/SMAD3 reporter, GFP fluorescence, 18 h; TGF-beta stimulated, 500 pg/mL final; Potency, µM (highest dose often 46.1 µM), without a hit: top-dose activity, negative = inhibition, usual class: inhibitors; note: potency is the fitted concentration of half-maximal effect; % is set by controls: 0 for no effect and ±100 for the full control effect; nearly all actives have a fitted effect of over 65% in size
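TGF-beta reporter screen: HEPG2 CAGA-GFP, 1% FBS, 500 pg/mL TGF-beta final, 18 h; per-cell GFP summed per well; curves fitted and categorized by class.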
DT40 TDP1 CPT – growth inhibition of DT40 Tdp1-/-;hTDP1 cells with camptothecin (screen for TDP1 inhibitors) | actives 12% (n = 420,000) | Potency, µM (highest dose often 46.2 µM), without a hit: top-dose activity change, negative = growth inhibition, actives largely listed as inhibitors | chicken DT40 Tdp1-/-;hTDP1 cells + 20 nM CPT, ATP luminescence, 48 h; note: potency is the fitted concentration of half-maximal effect; % is set by controls: 0 for no effect and ±100 for the full control effect; nearly all actives have a fitted effect of over 55% in size
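Chicken DT40 Tdp1-/- cells stably complemented with human TDP1 were seeded at 400 cells/well in medium containing 20 nM camptothecin, exposed to pin-transferred compounds, and grown at 37 °C for at least 48 hr. Viability was read as ATP luminescence.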
Active calls of the source: *; u = inconclusive; x = not tested or not shown; [ ] = dose if it differs, or a comment. Unless noted, calls come from the whole dose curve; as a rule, active = well fitted curve in the direction sought with a large enough effect; inconclusive = small, poorly fitted or top-dose-only effect, or another doubt; inactive = no such curve, though single readings can be large; an effect the other way counts as inactive or inconclusive.

SMILES	TDP1 inh	HepG2 tox	TDP1 cell noCPT	IL1B secr inh	TGFb inhibitor	DT40 TDP1 CPT
CCN(c1ccccc1)C(CNS(=O)(=O)c1ccccc1)c1ccccc1 (centres undefined)	0.0%	-48.0%	u	x	15.8µM*	18.4µM*
c1ccc2c(c1)CC1(CCCC1)N=C2N1CCOCC1	0.0%	-12.2%	11.6%	-6.9	4.1%	-11.8%
CC1(C)CC2(CC(c3ccc(F)cc3)c3ccc(O)cc3O2)NC(=S)N1 (centres undefined)	4.3%	-46.1%	u	-1.9	u	u
COc1cc(NC(=O)CCc2c(C)nn(-c3ccc4nnc(C)n4n3)c2C)cc(OC)c1OC	4.4%	-12.5%	-17.9%	x	1.3%	u
O=C(CSc1ccccc1)Nc1nnc(COc2ccc(Cl)cc2)s1	5.4%	-14.6%	25.9µM*	-26.0	0.2%	8.2µM*
CCCC[N+](CC#CCO)(CC#Cc1ccccc1)CCCC	1.4%	6.4%	9.2µM*	-14.0	13.4%	u
O=C(Nc1nc2ccc(SC(F)F)cc2s1)c1ccc(NS(=O)(=O)c2ccc(F)c(F)c2)cc1	2.4%	-61.4%	u	26.7	u	u
COc1ccc(/C=C2\SC(N3CCc4ccccc4C3)=NC2=O)cc1	0.0%	-1.0%	u	u	-16.8%	u
CCCn1c(N)c(C(=O)CSc2nc(C)cs2)c(=O)[nH]c1=O	2.3%	-20.8%	14.6µM*	-10.6	8.7%	u
CCOc1cccc2c1OC1(C)CC2NC(=O)N1c1cccc(C(=O)N2CCN(c3ccccn3)CC2)c1 (centres undefined)	4.8%	-8.2%	-19.6%	-65.5*	-7.5%	-22.8%
O=C(NCCCN1CCN(CCCNC(=O)c2cccc([N+](=O)[O-])c2)CC1)c1cccc([N+](=O)[O-])c1	5.3%	3.7%	u	-6.0	8.2%	2.1%
Cc1ccc(S(=O)(=O)N(C)C[C@H]2Oc3ccc(NC(=O)C4CCCCC4)cc3C(=O)N([C@H](C)CO)C[C@H]2C)cc1	1.0%	-32.7%	20.6µM*	-68.6*	-2.2%	25.9µM*
COc1ccc(Cn2c(SCc3ccc(C(=O)NC4CCCCC4)cc3)nc3ccncc32)cc1	3.9%	-31.8%	16.4µM*	x	12.6µM*	u
COc1ccc(S(=O)(=O)N2CCN(C(=O)CCc3c[nH]c4ccccc34)CC2)cc1	4.6%	-8.9%	u	-13.0	-17.5%	-19.8%
COC(=O)c1ccc2nc(-c3ccc(C#N)cc3)c(Cc3ccsc3)n2c1	x	x	23.1µM*	-5.9	x	u
O=C(NCCC1CCCCN1S(=O)(=O)c1ccccc1)C(=O)Nc1ccc(F)cc1 (centres undefined)	-0.8%	-9.4%	u	u	-0.8%	u
O=C(COC(=O)c1cc(=O)[nH]c2ccccc12)NCc1ccc(Cl)cc1	-1.1%	-1.0%	-28.3%	-17.5	-2.9%	4.3%
COc1ccc(F)cc1S(=O)(=O)NCCc1c(C)[nH]c2c(Cl)cccc12	9.3%	-29.6%	u	x	-17.8%	u
COc1ccc2c(c1)-c1nc(-n3ncc(C(=O)N(C)CCO)c3C3CC3)ncc1CC2	x	x	-22.0%	x	x	3.2%[9.04 µM]
CCNC(=O)CC1C(=O)N(CC)C(=S)N1NC(=O)c1ccc(Cl)cc1 (centres undefined)	-6.7%	-28.3%	1.9%	-8.0	-6.9%	2.7%
O=C(c1cc2cc(F)ccc2[nH]1)N1CCCC(Nc2ccc(F)cc2)C1 (centres undefined)	0.4%	-23.4%	u	0.9	0.5%	14.6µM*
O=c1oc2ccc(Cl)cc2nc1/C=C(\O)c1ccco1	0.6%	-17.7%	18.4µM*	-4.2	u	u
